Inhibition data for 97 molecules are collected here from PubChem BioAssay AID1285 (Columbia University Molecular Screening Center, 2008).

Out of some 190,000 compounds screened, about 1,600 (0.84%) were called active.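 Rule for the calls: active = inhibition above a set limit, derived from the sample mean plus 3 SD (cut at about 45% in these data); inconclusive = one replicate passes the limit while the other fails; inactive = the rest.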 For the sample, actives were picked, then their nearest neighbours and some compounds at random.

This assay in a line: inhibitors of APP translation via 5'UTR reporter, primary screen, APP 5'UTR luciferase, SH-SY5Y cells (AID 1285). To be noted: SH-SY5Y APP 5'UTR-luciferase reporter, luminescence; at 2 µM; stronger effect = higher value. On the technique in general: A reporter such as luciferase makes a cellular process visible.
As a reminder, the inhibition is the change of the read-out against control, counted positive when it falls. For `O=[N+]([O-])c1cccc(Nc2c3ccccc3nc3ccccc23)c1`, the inhibition was 0.1% (inactive).

Consider `CCOc1cc(C(=O)N2CCc3cc(OC)c(OC)cc3C2)ccc1OC(F)F`, for which the inhibition was 94.6% (active).

Consider `CCOc1ccc(Br)cc1S(=O)(=O)Nc1cccc(S(=O)(=O)N(CC)CC)c1`, for which the inhibition is -7% (inactive).

In the case of `CCN(C(=O)CN1CCN(Cc2ccccc2)CC1)c1c(N)n(Cc2ccccc2)c(=O)[nH]c1=O`, the inhibition was -17.3% (inactive).

Turning to `CCOC(=O)C1=C(c2ccc(OC)cc2)C(=O)c2ccccc2C1=O`, the inhibition was 59.6% (active).

Turning to `COc1ccc(C)c(Cn2c(-c3nonc3N)nc3ccccc32)c1`, the inhibition was 90.7% (active).

Consider `Cc1ccc(NC(=O)c2ccn(C(=O)Nc3ccccc3)n2)c(C)c1`, for which the inhibition is -34.7% (inactive).

With `O=C(O)c1ccc(N/N=C/c2cn(-c3ccccc3)nc2-c2cccs2)cc1`, the inhibition is -140% (inactive).

For the molecule `O=C(Nc1ccccc1)c1ccc2c(c1)OCO2`, the inhibition is 58.8% (active).

Take `O=C(O)COc1ccc(-c2nccc(-c3cccs3)n2)cc1`: the inhibition was 69% (active).

As for `O=c1c2cc3c(=O)n(CC4CCCO4)c(=O)c3cc2c(=O)n1CC1CCCO1` (configuration not stated), the inhibition is -21.8% (inactive).

As to `COc1cc(/C=N\NC(=O)c2nonc2N)c(OC)cc1Br`, the inhibition is 1% (inactive).

As for `COc1cccc(CNCCc2c[nH]c3ccccc23)c1OCc1ccccc1F`, the inhibition was -3.5% (inactive).

Turning to `O=c1c2c(nc3cc(-c4cccc(Cl)c4)[nH]n13)CCCC2`, the inhibition is -158% (inactive).

For `O=C(Nc1ccnc(-c2ccncc2)n1)c1cccs1`, the inhibition is 5.8% (inactive).

For the molecule `O=C(OCC(=O)c1cccs1)C1=COCCO1`, the inhibition is -41.7% (inactive).

Regarding `Cc1ccc(/C=N\n2c(-c3ccccc3)n[nH]c2=S)s1`, the inhibition is -4% (inactive).

In the case of `Cc1cc(C)n(CC(O)CN(c2ccccc2)S(=O)(=O)c2ccc3ccccc3c2)n1` (configuration not stated), the inhibition was 1.9% (inactive).

`O=C(NCCCN1CCOCC1)c1ccc([N+](=O)[O-])cc1[N+](=O)[O-]`: the inhibition is -18.1% (inactive).

Consider `C=CCn1c(C)cc(C2=NNC(=NCC)SC2)c1C`, for which the inhibition was 69.1% (active).

Consider `Cc1ccc(-c2cc(=O)c3ccc(F)cc3[nH]2)cc1`, for which the inhibition was -29.4% (inactive).

For the molecule `COc1ccc(F)cc1S(=O)(=O)Nc1ccc2c(c1)OCO2`, the inhibition was -19.9% (inactive).

`COc1cccc(OCCOc2cccc(/C=N/n3cnnc3)c2)c1`: the inhibition is -90.8% (inactive).

Regarding `O=C(CCC(=O)c1cccs1)NC1CCCCCC1`, the inhibition was -18.6% (inactive).

In the case of `Cc1cc(N2CCN(C)CC2)nc2ccc(NC(=S)N3CCOCC3)cc12`, the inhibition was -5.6% (inactive).

As for `Cc1c(/C=N\NC(=O)c2cc3ccccc3o2)c2ccccc2n1C`, the inhibition was 78% (active).

Consider `CCN(CC)CCCSc1nc2ccccc2s1`, for which the inhibition is -15.1% (inactive).

For `O=C(Cc1cccs1)N/N=C/c1ccc(OCc2ccccc2)cc1`, the inhibition is 5.4% (inactive).

On to `CCOc1cc(N2CCOCC2)c(OCC)cc1NC(=O)C1=NN(c2cccc(C)c2)C(=O)CC1`, for which the inhibition was -5.2% (inactive).

With `Cc1ccc(NC(=O)OCc2cncs2)cc1`, the inhibition was -41.4% (inactive).

As for `CNC(=S)NNC(=O)c1cccn(Cc2ccccc2)c1=O`, the inhibition was 4.8% (inactive).

On to `COc1ccc(/C=N/Nc2nc3ccccc3c(=O)[nH]2)cc1`, for which the inhibition is -92.9% (inactive).

`O=C(Cc1cccs1)N(CC1CCCO1)C1(C(=O)NC2CCCCC2)CCCCC1` (configuration not stated): the inhibition is -11.4% (inactive).

Consider `O=C(Cn1ncc(N2CCCC2)c(Br)c1=O)c1ccc(Cl)cc1`, for which the inhibition is -71.1% (inactive).

In the case of `O=C(COc1ccccc1F)NC1CC1`, the inhibition was -9.1% (inactive).

With `Nc1ccc(Oc2ccc(Cl)cc2)cc1`, the inhibition is 11.4% (inactive).

With `COc1ccc(Cc2nnc(N/N=C/c3ccccc3O)[nH]c2=O)cc1OC`, the inhibition was 85.9% (active).

As for `CCOC(=O)N1CCN(C(=O)COc2ccc(Cl)cc2C)CC1`, the inhibition is 49.2% (active).

Take `CC(=O)N1c2ccccc2N(Cc2ccc([N+](=O)[O-])cc2)C(=O)C1(C)C`: the inhibition is -12.9% (inactive).

Regarding `COCCNC(=O)c1ccc(-n2c(SCc3cccnc3)nc3ccccc3c2=O)cc1`, the inhibition is -4.3% (inactive).

Take `CCOc1ccc(C2C(C(=O)NC)=C(C)Nc3nc4ccccc4n32)cc1OC` (configuration not stated): the inhibition was 11.5% (inactive).

Regarding `O=C(N/N=C/c1c(Cl)[nH]c2ccccc12)c1sc2ccccc2c1Cl`, the inhibition is -4.8% (inactive).

For `Nc1nonc1-c1nc2ccccc2n1Cc1ccc(F)cc1`, the inhibition is -0.7% (inactive).

On to `Cc1ccc(OCC(=O)N/N=C\c2ccco2)c(C)c1`, for which the inhibition is -0.4% (inactive).

Take `Cc1ccc(C(=O)NN(CCC#N)C2=NS(=O)(=O)c3ccccc32)cc1`: the inhibition was -1.1% (inactive).

As for `CCOc1ccccc1NC(=O)CCc1ccc(C)o1`, the inhibition was 9.7% (inactive).

With `O=C(CSc1nc2ccc(Nc3nc(N4CCOCC4)nc(N4CCOCC4)n3)cc2s1)NCc1ccco1`, the inhibition was -2.6% (inactive).

For the molecule `C=CCn1c(SCc2ccc(Cl)c(Cl)c2)nnc1C(CO)NC(=O)c1ccc(OC)cc1` (configuration not stated), the inhibition was -13.3% (inactive).

Take `CC(C)(C)NC(=O)NC(=O)COC(=O)CCC1CCCCC1`: the inhibition was 61.5% (active).

As to `Cc1ccc(-c2noc(CCC(N)=O)n2)cc1`, the inhibition is 5.2% (inactive).

As for `CCN(CC)C(=O)N(CC)Cc1ccccc1`, the inhibition is -8.7% (inactive).

In the case of `CN1CCCN(C(=O)C2CCCCC2)CC1`, the inhibition is 4.4% (inactive).

`COc1cccc2c1OCC(CN1CCN(C3CCCCC3)C(CCO)C1)=C2` (configuration not stated): the inhibition was 10.6% (inactive).

Consider `CCn1c2ccccc2c2cc(CC(N)=O)ccc21`, for which the inhibition is 15% (inactive).

Turning to `O=C(CCN1C(=O)c2ccccc2C1=O)NNC(=O)c1ccc(Cl)cc1Cl`, the inhibition was -9.9% (inactive).

For the molecule `CCN(C(=O)CSc1nc2ccccc2n1CC)C1CCS(=O)(=O)C1` (configuration not stated), the inhibition was -8% (inactive).

For `CC(Oc1ccccc1)C(=O)NN1Cc2ccccc2C1=N` (configuration not stated), the inhibition was -15% (inactive).

With `Cc1c(Cl)c([N+](=O)[O-])nn1CCCC(=O)Nc1cc(Cl)ccc1Cl`, the inhibition was -6.1% (inactive).

On to `Nc1nonc1-c1nc2ccccc2n1CCC(=O)O`, for which the inhibition was -2% (inactive).

On to `CCOC(=O)CSC1=C(C#N)C(c2sccc2C)CC(=O)N1` (configuration not stated), for which the inhibition was 93.4% (active).

On to `CN1CCN(C(=O)/C(=C\c2cccs2)NC(=O)c2cccs2)CC1`, for which the inhibition is -8.2% (inactive).

Take `CC(C)(C)c1ccc(Oc2ccc(N)cc2)cc1`: the inhibition is 84.4% (active).

Turning to `COc1ccc(S(=O)(=O)N2CN(CCc3ccc(OC)c(OC)c3)c3nc4ccccc4nc32)cc1`, the inhibition was -3.7% (inactive).

As for `COc1cccc(/C=N\NC(=O)C2=NNC(=O)C2C)c1O` (configuration not stated), the inhibition was -73.4% (inactive).

Regarding `CCCC1=Nc2cc(C(=O)NCc3ccco3)ccc2Sc2ccccc21`, the inhibition is 90.1% (active).

As for `O=C(NCc1ccccc1)C1=C[C@@H](c2ccc(C(F)(F)F)cc2)C[C@@H](OCc2ccc(CO)cc2)O1`, the inhibition was -9.6% (inactive).

`CC(C)(O)C#Cc1ncc(C(F)(F)F)cc1Cl`: the inhibition was -2.7% (inactive).

As to `COc1cccc2c(N/N=C/c3ccco3)cc(C)nc12`, the inhibition is -4.8% (inactive).

As for `Nc1nonc1-n1nnc(C(=O)N/N=C/c2cc(Br)ccc2O)c1CSC1=NCCS1`, the inhibition is 54.3% (active).

As for `COc1cccc(/C=N/NC(=O)c2[nH]nc3c2CCc2ccccc2-3)c1O`, the inhibition is 79.7% (active).

Take `CN(Cc1ccc2nsnc2c1)Cc1nc(Cc2cccc(F)c2)no1`: the inhibition is -3.3% (inactive).

As to `O=C(COC(=O)c1cnc(Cl)c(Cl)c1)NCc1ccco1`, the inhibition was 6.8% (inactive).

On to `CN1CCC(OC(=O)COc2ccc(Cl)cc2Cl)CC1`, for which the inhibition was -5.1% (inactive).

As for `COc1ccc(Br)cc1/C=N/NC(=O)c1cccc(S(=O)(=O)N2CCOCC2)c1`, the inhibition is -16.1% (inactive).

Turning to `CC(C)c1nc2ccc(C(=O)O)cc2[nH]1`, the inhibition was -1.3% (inactive).

`O=C(COc1ccc(Cl)cc1[N+](=O)[O-])N1CCCCC1`: the inhibition was -4% (inactive).

As to `Cc1ccc(/C=N/NC(=O)COc2ccccc2-c2ccccc2)cc1`, the inhibition was 97% (active).

Regarding `CSc1nc(N(C)NC(=O)c2cccc(C)c2)c2ccccc2n1`, the inhibition is 96.7% (active).

Regarding `OCCC1CN(Cc2ccc3nsnc3c2)CCN1C1CCCCC1` (configuration not stated), the inhibition is 0.3% (inactive).

With `O=C(CNC(c1ccccc1)c1ccccc1)Nc1ccc(F)cc1`, the inhibition is -7.4% (inactive).

As to `Cc1ccc(CC2S/C(=C(/C#N)C(=O)N3CCOCC3)N(c3ccccc3)C2=O)cc1` (configuration not stated), the inhibition is -2.7% (inactive).

For `CCOc1cnc(-c2c(-c3ccccc3Cl)noc2C)o1`, the inhibition was 16.9% (inactive).

On to `CNc1ccc(NC(C)=O)cc1[N+](=O)[O-]`, for which the inhibition was -17.6% (inactive).

Turning to `COc1ccccc1OCCOc1ccc(/C=N/n2cnnc2)cc1`, the inhibition is 8.5% (inactive).

For the molecule `CN(NC(=O)c1ccccc1)c1nc2ccccc2nc1C(F)(F)F`, the inhibition was -3.6% (inactive).

Take `COc1ccc(OCC(=O)NNC(=O)c2cccc(C)c2)cc1`: the inhibition is -16.1% (inactive).

Turning to `Cc1ccc(/C=N/NC(=O)C2=NNC(c3ccccc3)(c3ccccc3)C2)c(O)c1`, the inhibition was 73% (active).

For the molecule `C/C(=N\NC(=O)c1cccnc1)c1ccc(-n2ccnc2)cc1`, the inhibition was -7.3% (inactive).

With `O=S(=O)(NCCc1ccncc1)c1ccccc1`, the inhibition was 16.4% (inactive).

With `Cc1ccc(C(=O)NC(C)c2ccccc2)cc1Br` (configuration not stated), the inhibition is 25.6% (inactive).

For the molecule `CCn1c(CNC(=O)c2ccc(OC)c(OC)c2)nnc1SCC(=O)Nc1ccccc1`, the inhibition is 45.9% (active).

In the case of `COc1cccc(-c2nn(-c3ccccc3)cc2/C=C(\C#N)C(=O)NCCCn2ccnc2)c1`, the inhibition was 14.7% (inactive).

`CCOc1ccc(NC(=O)COc2ccc(C(=O)NC3CCCc4ccccc43)cc2OC)cc1` (configuration not stated): the inhibition was -14.3% (inactive).

For the molecule `CCOC(=O)c1[nH]c2c(c1C)C(=O)CC(c1ccc(N(C)C)cc1)C2` (configuration not stated), the inhibition was -13.3% (inactive).

With `COc1ccccc1/C=N\Nc1cc(C)nc(-n2nc(C)cc2C)n1`, the inhibition was 3.2% (inactive).

On to `CN(C)c1ccc(Nc2c3c4c(cccc4n(C)c2=O)C(=O)c2ccccc2-3)cc1`, for which the inhibition was 55.2% (active).

Take `COc1ccc(N2C(=O)CC(SC(C)C)C2=O)cc1` (configuration not stated): the inhibition was -20.2% (inactive).
